Assay results as given in ChEMBL document CHEMBL4513216, “Probing the Open Global Health Chemical Diversity Library for Multistage-Active Starting Points for Next-Generation Antimalarials” (ACS Infect Dis, 2020).
The whole screen tested about 65,000 compounds, of which about 2,100 (3.2%) showed an effect of 50% or more. The median lay at about -52%. Only a selection was taken, and strong results are over-represented in it overall.

What follows are compounds tested on Plasmodium falciparum (assay: Screen against P. falciparum Asexual Blood Stage (ABS), at 5uM). Conditions: tested at 5 uM.
Format: functional, Dd2

Row | Compound | INHIBITION [%]
1 | O=C(c1cc(Cl)ccc1OC1CCN(C2CCCC2)CC1)N1CCCO1 | 53.5
2 | COc1cc(OC)nc(N2CCCC(c3nccn3CCN(C)C)C2)n1 (centres undefined) | -23.1
3 | O=C(N[C@]12CC1CN(C(=O)c1ccco1)C2)c1cccc(F)c1 (some centres undefined) | 27.4
4 | NCCn1nc(C2CCN(Cc3ccc(Cl)c(Cl)c3)C2)c2nccnc21 (centres undefined) | 63.5
5 | N#Cc1ccc(N2CCC3(CC2)CC(OCc2cccnc2)CO3)cc1 (centres undefined) | -57.3
6 | Cc1oc(C)c(C(=O)NCc2cccnc2N(C)C)c1C | -69.8
7 | CN(C)CCN(Cc1ccc(Cl)cc1)C(=O)c1ccn(C)c(=O)c1 | -73.6
8 | Cc1cccc(CN(Cc2cccnc2)C2CC(C)(C)NC(C)(C)C2)n1 | 42.9
9 | COC(=O)[C@@H]1C[C@H](NC(=O)c2cc(=O)[nH]c3ccc(C)cc23)CN1C | 5.12
10 | CCn1c(CN(C)Cc2csc(C)n2)nc2cc(F)ccc21 | 61
11 | CC(O)CNCc1c[nH]nc1-c1cc2ccccc2o1 (centres undefined) | -15.3
12 | Cc1cc(N(Cc2ccccn2)C2CC2)n2nc(C(F)(F)F)nc2n1 | -61.2
13 | CC(CNC(=O)c1cc(Cl)ccc1F)N1CCCC1 (centres undefined) | 12.4
14 | Cc1cccc(N2CCOCC3(C2)CN(c2cncnc2)C(=O)CO3)n1 (centres undefined) | -66.1
15 | Cc1ncc2c(n1)CN(CC(=O)Nc1ccc(Cl)cn1)CC2 | 6.47
16 | CC(C)c1nc(N2CCC(N3CCCC(O)C3)CC2)c2cnn(C)c2n1 (centres undefined) | -33.8
17 | O=C(C1CCCC1)N1CCCC(c2cccc(-n3ccnc3)n2)C1 (centres undefined) | -46.4
18 | COCCOc1ccc(C(=O)N[C@@H]2CNCCC[C@H]2O)cc1 | -9.34
19 | COCCN1CCCC12CCN(Cc1cncn1C)CC2 | -12.2
20 | CN(Cc1ccc(-n2cccn2)cc1)c1nc(N)nc2c1CCNCC2 | 58.4
21 | CC(C)CS(=O)(=O)N1CCC2(CN(c3cccc(F)c3)C(=O)CN2C)C1 (centres undefined) | -101
22 | CC(NCCN1CCC(N(C)C)CC1)c1ccc(F)cc1N(C)C (centres undefined) | 58.1
23 | O=C(NCc1cn2c(n1)CN(CC1CCOCC1)CC2)C1CCC1 | -14.2
24 | COc1cc(C(=O)NS(=O)(=O)c2cncc(Br)c2)ccc1C | -28.1
25 | Cc1ccc(CN(CCCN(C)C)Cc2cnc(C)n2C)o1 | -17.8
26 | Cc1cc(=O)n2nc(Oc3cccc(I)c3)sc2n1 | 56.4
27 | Cn1cc(N2C[C@@H]3CN(CC4CCOCC4)C[C@@H]3C2=O)cn1 | -67.1

Row | Compound | INHIBITION [%]
28 | CC(=O)N1C[C@H](NS(=O)(=O)Cc2cccc(Cl)c2)[C@@H](C(C)C)C1 | -62.4
29 | CSc1nccc(N2CCC3(CCCN(Cc4cccc(C)c4)C3)C2)n1 (centres undefined) | 27.2
30 | COCCN1CCN(Cc2c(C)noc2C)Cc2cccnc21 | -19.1
31 | C/C(NC(=O)c1ccco1)=C1/C(=O)C[C@@H]2[C@H]1C2(C)C | -86.3
32 | CC1CCN(C(=O)CN2CC(c3nc(C4CC4)no3)C2)CC1 | -20.1
33 | Cc1ccc2cccc(S(=O)(=O)N(C)CC3CCN(C)C3)c2n1 (centres undefined) | 37.8
34 | c1cc(CNCc2ccc(-n3cncn3)nc2)cc(OC2CCCC2)c1 | -6.1
35 | CC(=O)Nc1cccc(OCCNC(=O)N(C)Cc2ccccc2)c1 | -47.8
36 | C1CC(c2nnc(CN3CCCC3c3noc(C4CC4)n3)o2)C1 (centres undefined) | 53.5
37 | CN(C)c1ccc(C(CNS(=O)(=O)c2cccs2)N2CCCC2)cc1 (centres undefined) | 54.2
38 | O=C(c1cc(C2CC2)no1)N1C[C@@H]2CC[C@H]1CN(Cc1ccccn1)C2 | 9.2
39 | O=C(c1cnc(C2CC2)nc1)N1CCCC(c2nccs2)C1 (centres undefined) | -138
40 | CN1CC2(CCC1=O)CCN(CC[C@@H](O)c1ccccc1)CC2 | -14
41 | COCCNc1nnc(S(=O)(=O)CCC(C)(C)C#N)s1 | -77.6
42 | Cc1ccc(-c2cc(C(=O)NCCCc3csc(N)n3)[nH]n2)o1 | 22
43 | Cc1ccc(C(=O)N2CCN(Cc3cccs3)CC2)n1C | -20.2
44 | CC1CCN(CCCNS(=O)(=O)Cc2ccccc2F)CC1 | 28.5
45 | CC(CN1CCCCCC1)NCc1cc(-c2ccco2)on1 (centres undefined) | 18
46 | COCCNc1ncc(-c2cccc(F)c2)c(-c2nccn2C)n1 | -10.2
47 | CO[C@H]1CN(Cc2c(C)ccc3ncccc23)CC[C@H]1N | 67.2
48 | Cn1cccc1C(=O)N1CCn2cc(CN3CCCC3)nc2C1 | -26.2
49 | O=C(NCCn1ccnc1)N1CCCC1c1ccc2c(c1)OCCO2 (centres undefined) | 51.2
50 | O=C(Cc1ccccc1)C1CCCN(Cc2cncn2C2CCCC2)C1 (centres undefined) | 57.8
51 | CCOc1cccc(C(=O)Nc2ccncc2)c1 | -39.7
52 | CCn1nccc1CN(C)C(=O)Cn1nc(C)cc1C | -52.5
53 | O=C(NCCc1ccccn1)[C@@H]1CC[C@@H]2[C@@H](CCN2Cc2ccoc2)O1 | -60.9
54 | c1cnnc(N2CCCC2CNCc2cscn2)c1 (centres undefined) | 35.8
